Molecules are shown by their SMILES. The campaign covered roughly 310,000 compounds. About 18,000 (5.8%) were called active. Not shown: some 22% with an inconclusive outcome. What follows is part of a selection rich in actives, with near analogues and random picks from the rest. Entries that show only a call come without a potency. A number with no mark means an inactive call. The call rests on the fitted dose curve; in most records, active means well fitted inhibition curve with a large enough effect; inconclusive means small, poorly fitted or top-dose-only effect, or another doubt; inactive means no such curve, though single readings can be large or run the other way.
Potency means the concentration at half of the fitted maximal effect.

The nature of this assay: Primary qHTS for delayed death inhibitors of the malarial parasite plastid, 48 hour incubation. The following applies: P. falciparum luciferase growth in erythrocytes; series mostly up to 28.7 µM. The gist of the method: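 A one-generation exposure of luciferase-tagged malaria parasites in RPMI 1640/Albumax erythrocyte culture, 37 C and 5% CO2. Inhibition is inferred from decreased luminescence after adding detection reagent.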
In the case of `CC1CN(C(=O)CCC(=O)NCc2cccnc2)c2ccccc2O1` (stereo not given), the Potency result is “inactive”.

Regarding `Cc1ccc(C)c(N2CCN(C(=O)CCCCCn3c(=S)[nH]c4ccc(N5CCOCC5)cc4c3=O)CC2)c1`, the Potency was 7.38 µM (active).

Regarding `COC(=O)C1=C(c2ccc(F)cc2OCc2ccccc2)C[C@@H]2CC[C@H]1N2C(=O)NCc1ccc(Cl)cc1`, the Potency is 11.7 µM (active).

`O=C(CCN1C(=O)C2CCCCC2C1=O)Nc1ccc(OC(F)F)cc1` (stereo not given): the Potency entry was “inactive”.

As for `COc1ccc(-c2nnc(SCc3cccnc3)o2)cc1`, the Potency entry was “inactive”.

With `CC(C)[C@@H](C(=O)O)N(Cc1cccc(CN([C@H](C(=O)O)C(C)C)S(C)(=O)=O)c1)S(C)(=O)=O`, the Potency entry is “inactive”.

Consider `O=c1oc(/C=C/c2ccccc2)nc2ccccc12`, for which the Potency entry is “inactive”.

Take `COCc1c(C(=O)N/N=C(\C)c2ccncc2)nnn1-c1nonc1N`: the Potency entry was “inactive”.

As for `Cc1cccc(N(C(=O)Cn2nnc(-c3ccc(C)o3)n2)C(C(=O)NC2CCCC2)c2ccncc2)c1` (stereo not given), the Potency result is “inactive”.

As to `CCc1noc(C)c1C(=O)Nc1nc2ccc(OC)cc2s1`, the Potency entry was “inactive”.

Take `O=C(NCCc1ccc(C(F)(F)F)cc1)c1ccc2c(c1)OCO2`: the Potency entry was “inactive”.

`Cc1cc(NC(=O)CCC(=O)N(c2ccccc2)C(C(=O)NC2CCCC2)c2ccncc2)no1` (stereo not given): the Potency result was “inactive”.

For `Cc1cc(C)c(C2C3=C(Nc4c2c(C)nn4-c2ccccn2)c2ccccc2C3=O)c(C)c1` (stereo not given), the Potency is 9.28 µM (active).

With `CCCCC1(C(=O)OCC)NC(c2ccc(O)cc2)C2C(=O)N(c3ccccc3)C(=O)C21` (stereo not given), the Potency entry was “inactive”.

For `CCn1c2ccccc2c2cc(NC(=O)COC(=O)c3ccccc3Br)ccc21`, the Potency result is “inactive”.

Take `Cc1ccc2c(c1)N(CC(=O)N1CCC(C)CC1)C(=O)c1cccnc1O2`: the Potency entry was “inactive”.

On to `c1ccc(-c2cnc(CN3CCN(c4ccccc4)CC3)o2)cc1`, for which the Potency result was “inactive”.

As for `COc1cccc(CNC(=O)CCCC(=O)Nc2cccc([N+](=O)[O-])c2)c1`, the Potency entry is “inactive”.

Regarding `Cc1cccc(NC(=O)c2cc(S(=O)(=O)N3CCC4(CC3)OCCO4)ccc2F)c1`, the Potency entry was “inactive”.

With `COc1cc(OC)cc(C(=O)NCC(=O)N2CCCCCCC2)c1`, the Potency result was “inactive”.

Consider `O=C(NCCN1CCCC(O)C1)c1cc(COc2c(F)cccc2F)on1` (stereo not given), for which the Potency result is “inactive”.

With `Cc1[nH]c(C)c(S(=O)(=O)N2CCN(c3cccc(C(F)(F)F)c3)CC2)c1C(=O)N1CCCC1`, the Potency entry is “inactive”.

On to `COc1cccc(N(CC(=O)NC2CCCC2)C(=O)CCCC(=O)Nc2ccccn2)c1`, for which the Potency result was “inactive”.

As for `CCOC(=O)c1cnc2ccc(F)cc2c1Nc1ccc2c(c1)OCCO2`, the Potency was 9.28 µM (active).

With `COc1ccc(C)cc1N(C(=O)Cn1nnc(-c2ccc(C)o2)n1)C(C(=O)NC1CCCC1)c1ccncc1` (stereo not given), the Potency is 5.22 µM (active).

As to `NS(=O)(=O)c1ccc(NC(=S)N2CCCC2)cc1`, the Potency result is “inactive”.

Take `O=C(c1ccncc1)N1CCN(S(=O)(=O)c2cc(C(F)(F)F)cc(C(F)(F)F)c2)CC1`: the Potency is 11.7 µM (active).

As for `COc1cc(/C=C/C(=O)O)cc(S(=O)(=O)Nc2ccccc2C(=O)NCCc2ccccc2)c1OC`, the Potency result is “inactive”.

With `O=C(CSc1n[nH]c(=O)n1-c1ccccc1)Nc1ccccc1C(F)(F)F`, the Potency result is “inactive”.

With `COc1cccc2sc(N(CCCN(C)C)C(=O)C(c3ccccc3)c3ccccc3)nc12`, the Potency was 13.1 µM (active).

As for `O=C(Cc1cccs1)Nc1cccc(-c2nc3ccccc3[nH]2)c1`, the Potency result is “inactive”.

Consider `COC(=O)C1(C)NC(c2ccc(F)cc2)C2C(=O)N(c3ccccc3)C(=O)C21` (stereo not given), for which the Potency entry is “inactive”.

Regarding `COC(=O)C1(C)NC(c2ccccc2OC)C2C(=O)N(c3ccccc3)C(=O)C21` (stereo not given), the Potency entry was “inactive”.

For `CCC(C)C(NC(=O)C1CCC(=O)N1C(=O)OCc1ccccc1)C(=O)NC(C(=O)N1CCCC1C(N)=O)C(C)CC` (stereo not given), the Potency result was “inactive”.

Regarding `CCCCCn1c(=O)c(C(=O)NCc2ccccc2)c(O)c2ccccc21`, the Potency was 9.28 µM (active).

As for `C=CC[n+]1c(-c2ccc(C)cc2)csc1NNC(=O)Nc1ccccc1`, the Potency is 11.7 µM (active).

As to `CCc1ccc(N(C(=O)c2csnn2)C(C(=O)NC2CCCCC2)c2ccncc2)cc1` (stereo not given), the Potency result is “inactive”.

Regarding `O=C(Nc1cn(-c2ccccc2)nc1-c1ccccc1)c1ccccc1`, the Potency entry is “inactive”.

Take `Cc1cccc2cc(CN(C(=O)c3cccs3)c3ccccc3)c(=O)[nH]c12`: the Potency entry is “inactive”.

Regarding `Cc1c(C)c(C)c(S(=O)(=O)NCCc2ccccn2)c(C)c1C`, the Potency entry is “inactive”.

For the compound `Cc1ccc(S(=O)(=O)N(C)C)cc1NC(=O)c1ccc(-n2cncn2)c([N+](=O)[O-])c1`, the Potency result is “inactive”.

With `COc1cccc2c(N/N=C/c3ccco3)cc(C)nc12`, the Potency entry was “inactive”.

As for `Cc1ccc(S(=O)(=O)N2CCC(C(=O)OCC(=O)N(C)c3ccccc3)CC2)cc1C`, the Potency entry is “inactive”.

Take `Cc1ccc(C(=O)NCCc2nnc(SCC(=O)Nc3cccc(C(=O)O)c3)n2C)cc1`: the Potency result was “inactive”.

Consider `O=C(NCc1ccco1)C(c1ccncc1)N(C(=O)Cn1nnc2ccccc21)c1ccccc1` (stereo not given), for which the Potency result was “inactive”.

As to `O=Cc1c(NCCCN2CCCC2=O)c2ccccc2[nH]c1=O`, the Potency entry was “inactive”.

In the case of `Cc1cc(C)n2nc(C(=O)OCC(=O)N(CCC#N)c3ccc(F)cc3)nc2n1`, the Potency result is “inactive”.

Take `CN1CCN(C(c2cc3cc4c(cc3[nH]c2=O)OCCO4)c2nnnn2C2CCCC2)CC1` (stereo not given): the Potency entry is “inactive”.

For the compound `CC(C)c1ccc(NC(=O)COC(=O)c2ccc(CN3CCCC3=O)cc2)cc1`, the Potency result is “inactive”.

Consider `O=C(NCCC1=CCCCC1)c1ccc(-n2cncn2)cc1`, for which the Potency entry is “inactive”.

As for `O=c1c2ccccc2ncn1/N=C/c1ccccc1`, the Potency result was “inactive”.

As for `COC(=O)c1ccccc1Sc1c(/C=N/OCc2ccc(Cl)cc2)c(C(F)(F)F)nn1C`, the Potency was 1.85 µM (active).

`COc1cc(NS(=O)(=O)c2ccccc2)ccc1-n1nc(C)cc1C`: the Potency result was “inactive”.

With `CC1C(=O)N(Cc2ccccc2)c2ccccc2N1C(=O)c1ccccc1` (stereo not given), the Potency result is “inactive”.

Take `CCCCn1c(=O)c(C(C)=O)c(O)c2ccccc21`: the Potency result was “inactive”.

Consider `CC(=O)NC(=O)c1ccccc1O`, for which the Potency result is “inactive”.

Consider `CN(C(=O)c1ccccc1)c1nccnc1C#N`, for which the Potency result was “inactive”.

Consider `COc1ccccc1C(C)NC(=O)Cc1ccsc1` (stereo not given), for which the Potency result is “inactive”.

Consider `Cc1ccccc1CN1CCN(CC(=O)NCc2ccccn2)C1=O`, for which the Potency result is “inactive”.

For the compound `Cc1ccc(-n2c(-c3ccc(Cl)cc3)n[nH]c2=S)cc1`, the Potency entry is “inactive”.

`COCCNc1ncnc2c1nc1n2CCCC1`: the Potency result was “inactive”.

`CCOc1ccc(N(C)Cc2cc(=O)oc3ccc(OC)cc23)cc1`: the Potency result is “inactive”.

With `CCOC(=O)c1ccc(NC(=O)c2nc[nH]c2C(=O)N[C@@H](CCCCNC(=O)OC(C)(C)C)C(=O)OC(C)(C)C)cc1`, the Potency was 6.57 µM (active).

With `Cc1ccc(C)c(N2CCN(C(=O)CCCCn3c(=O)[nH]c4ccccc4c3=O)CC2)c1`, the Potency entry is “inactive”.

As for `O=C1NC[C@@H](Cc2ccc(O)cc2)N(CCc2cccc(F)c2)C1=O`, the Potency result is “inactive”.

As for `O=C(Nc1ccc(S(=O)(=O)N2CCCCC2)cc1)c1cnccn1`, the Potency entry was “inactive”.

Turning to `COc1cc(C(CCN2CCN(c3ccccc3)CC2)c2c(OC)cc(OC)c3ccc(=O)oc23)cc(OC)c1OC` (stereo not given), the Potency was 13.1 µM (active).

For `Cc1cccc2cc(CN(Cc3cccs3)C(c3nnnn3C3CCCC3)C(C)C)c(=O)[nH]c12` (stereo not given), the Potency was 2.62 µM (active).

For `CN(CC(=O)NCc1ccc(Cl)cc1)S(=O)(=O)c1cccs1`, the Potency result is “inactive”.

On to `C[C@H](NC(=O)c1nc[nH]c1C(=O)NCC(=O)OC(C)(C)C)C(=O)OCc1ccccc1`, for which the Potency result was “inactive”.

With `Nc1cccc(CCc2nc3ccccc3[nH]2)c1`, the Potency result is “inactive”.

Take `Cc1ccc(NC(=O)COc2ccc(-n3ccnc3)cc2)cc1Cl`: the Potency is 9.28 µM (active).

`Cc1c(S(=O)(=O)N2CC(C)CC(C)C2)c(=O)n(C)c(=O)n1C` (stereo not given): the Potency entry was “inactive”.

On to `C#CCOCCOCCOCCNc1nc(N2CCN(C(=O)[C@H](CCC(=O)O)n3cc(C(N)CO)nn3)CC2)nc(N2CCN(C(=O)[C@H](Cc3ccc(O)cc3)n3cc(C(N)[C@H](C)CC)nn3)CC2)n1` (stereo not given in full), for which the Potency entry is “inactive”.

In the case of `O=C(OCc1ccc([N+](=O)[O-])cc1)C1CC(=O)N(Cc2ccccc2Cl)C1` (stereo not given), the Potency result is “inactive”.

Consider `CCC(c1nnnn1C1CCCC1)N(Cc1cccs1)Cc1cc2cccc(C)c2[nH]c1=O` (stereo not given), for which the Potency was 10.4 µM (active).

Turning to `CC(CCc1ccc(O)cc1)NCc1ccc(Cl)cc1Cl` (stereo not given), the Potency entry is “inactive”.

`Cc1ccccc1N1CCN(S(=O)(=O)c2ccc3ccccc3c2)CC1`: the Potency result was “inactive”.

In the case of `O=c1ccc(S(=O)(=O)N2CCCC2)cn1Cc1nc(-c2ccccc2)no1`, the Potency entry is “inactive”.

For the compound `O=C(OCC(=O)N1CCc2ccccc21)C1CCCN1S(=O)(=O)c1ccc(Cl)cc1` (stereo not given), the Potency result was “inactive”.

As to `Cc1ccc(NC(=O)COc2ccc(/C=N\NC(=O)c3cccnc3)cc2)cc1C`, the Potency result is “inactive”.

Regarding `Cc1ccc(S(=O)(=O)NCC(=O)Nc2ccc3c(c2)OCCO3)cc1`, the Potency result was “inactive”.

Regarding `COC(=O)CCNc1ccc2c(c1)OCCO2`, the Potency entry was “inactive”.

On to `O=C(Cc1ccccc1)Nc1ccc(NC(=O)c2cccnc2)cc1`, for which the Potency result is “inactive”.

Take `CCCCC(=O)Nc1ccc2c(c1)OCCO2`: the Potency result is “inactive”.

`O=[N+]([O-])c1ccc(N(CCO)Cc2ccccc2)c([N+](=O)[O-])c1`: the Potency was 4.65 µM (active).

Consider `C[C@H](NC(=O)c1nc[nH]c1C(=O)N[C@@H](C)C(=O)OC(C)(C)C)C(=O)OC(C)(C)C`, for which the Potency is 9.28 µM (active).

In the case of `CCC(=O)N1CCCc2ccccc21`, the Potency result was “inactive”.

With `Cc1ccc(-c2nnn(CC(=O)N(Cc3ccco3)C(C(=O)NC(C)(C)C)c3ccncc3)n2)o1` (stereo not given), the Potency is 14.7 µM (active).

`NC(=O)c1ccccc1NC(=O)c1ccccc1F`: the Potency result is “inactive”.

Take `Cc1cccc2sc(N(CCCN(C)C)C(=O)CCS(=O)(=O)c3ccccc3)nc12`: the Potency entry is “inactive”.

With `CCOC(=O)c1c(-c2ccccc2)oc2cc(Br)c(O)c(C=O)c12`, the Potency is 9.28 µM (active).

On to `Cc1ccc(C)c(N2CCN(C(=O)CCc3nc4ccccc4[nH]3)CC2)c1`, for which the Potency result was “inactive”.

As to `O=S(=O)(Nc1cc(S(=O)(=O)N2CCOCC2)ccc1N1CCCC1)c1cccs1`, the Potency entry is “inactive”.

Turning to `CCOC(=O)c1cccc(NC(=O)CN2C(=O)C3CC=CCC3C2=O)c1` (stereo not given), the Potency entry was “inactive”.

Consider `NC(=O)c1cc2ccccc2o/c1=N/NC(=O)c1cccc(F)c1`, for which the Potency entry was “inactive”.

As for `CN(C)P(=S)(Nc1ccccc1)C(Cl)(Cl)Cl` (stereo not given), the Potency is 11.7 µM (active).

For `CC(OC(=O)CN1C(=O)c2ccccc2C1=O)C(=O)c1ccccc1` (stereo not given), the Potency result was “inactive”.

For the compound `COC(=O)C1=C(c2ccc(Cl)c(C(F)(F)F)c2)C[C@@H]2CC[C@H]1N2C(=O)NC1CC1`, the Potency is 14.7 µM (active).

With `COc1cc2c(C(=O)O)c(C)n(C)c2c2ccccc12`, the activity change, negative = inhibition is 15.4% [at 0.00184 µM].

The values above are taken from PubChem BioAssay AID504832 (National Center for Advancing Translational Sciences (NCATS), 2011).
